From the supplement of paper PMC6555819

Experiments:
Experiment in all cases: PBM binding z-score (relative to random genomic background probes); higher = stronger binding; sequences stand for … in GC…GCGATTGACAGCGTAGAATGAAGG
[1] = tested on: FXR:RXRa (NR concentration 270 nM, RXRa partner concentration 90 nM)
In short: (§1)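 Antibodies against each partner of ligand-free nuclear receptor dimers (one per run) detected binding on custom Agilent 4×180K protein-binding microarrays after 1 h incubation. The double-stranded probes had 34-nt variable regions carrying direct-repeat seeds, single-nucleotide variants, half-site ablations and random human genomic background sequences. Binding z-scores, from regression-normalized fluorescence, use the random background probes as reference.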

[2] = tested on: LXRa:RXRa (NR concentration 270 nM, RXRa partner concentration 90 nM)
In short: as §1

[3] = tested on: LXRa homodimer (NR concentration 270 nM)
In short: as §1

[4] = tested on: LXRb:RXRa (NR concentration 270 nM, RXRa partner concentration 90 nM)
In short: as §1

[5] = tested on: LXRb homodimer (NR concentration 270 nM)
In short: as §1

[6] = tested on: PPARa:RXRa (NR concentration 270 nM, RXRa partner concentration 90 nM)
In short: as §1

[7] = tested on: PPARg:RXRa (NR concentration 180 nM, RXRa partner concentration 90 nM)
In short: as §1

[8] = tested on: PPARg:RXRa 270nM:90nM, anti-RXR (NR concentration 270 nM, RXRa partner concentration 90 nM)
In short: as §1

[9] = tested on: PPARg:RXRa 30nM:10nM, anti-RXR (NR concentration 30 nM, RXRa partner concentration 10 nM)
In short: as §1

[10] = tested on: PPARg:RXRa 90nM:30nM, anti-RXR (NR concentration 90 nM, RXRa partner concentration 30 nM)
In short: as §1

Sequence	PBM binding z-score [1]	PBM binding z-score [2]	PBM binding z-score [3]	PBM binding z-score [4]	PBM binding z-score [5]	PBM binding z-score [6]	PBM binding z-score [7]	PBM binding z-score [8]	PBM binding z-score [9]	PBM binding z-score [10]
GCGACTGGGGCATCAACAGGTTACCATAACTTAA	-0.21	0.22	-0.147	1.42	-0.367	1.48	1.15	0.92	-0.0267	0.231
ATATGTAGGTTAAGGGTCATACAGGTTGGTTCGC	4.79	4.61	2.43	4.61	1.28	6.57	12.1	10.2	9.63	12.5
CTCAAAAGGTCGGTTGAGGTGAGTATACGGATAA	2.63	1.8	-0.331	1.63	0.0339	2.98	0.821	1.29	0.383	0.881
CCGACTAGGGCAAGGTTACCATAACGCACAGCCA	0.299	0.666	-0.117	0.701	-1.03	1.93	3.55	3.99	1.61	3.28
GCTAGCAGGCTATTTGGGTCACTCAATGACGGGC	0.127	0.137	-0.259	0.255	-0.646	2.16	1.11	1.36	-0.338	0.706
TCATATAGGTAAAAAGTGAAAGTCGGTGTGGTAA	1.13	1.01	0.0735	0.858	-0.108	2.62	3.5	5.44	5.22	5.77
TCGAGTAGGTTATTCGGGGCATTCAGCCAACATA	1.16	1.05	0.0577	1.51	-0.7	1.69	0.35	1.19	1.13	1.07
TCTTGTAGATCAGCTGGTTAAGAAAGCTGGCCAA	0.0372	-0.146	-0.717	-0.0754	-0.836	0.363	-1.11	1.04	2.43	1.75
ACAGATAGGTGATGAAGGTAACTCAGGCTATCAT	-0.192	-0.132	-0.27	-0.29	-0.768	0.548	0.643	0.541	0.412	0.624
CTACCAAGGTGAACAAGGTGGTTGATTACTATTC	0.298	0.0424	-0.231	0.391	-0.589	1.21	0.492	0.416	-0.231	0.026
CTCGAAAGGTCGGTTGAGTTGAGTATACGGATAA	2.22	1.48	0.18	1.5	-0.0298	2.27	0.295	0.792	0.314	0.857
CCTTACGGGTCATGGTTATAGCACGGGTGGTACG	5.13	3.14	-0.115	2.68	-0.0469	4.97	3.99	4.19	1.44	3.03
TTACCAAGGTGAGCGGAGGTCGTTGATCCAACTC	1.38	1.36	-0.4	0.829	-1.16	1.81	0.414	1.19	0.0694	0.605
TCTTGTAGATCAATAGAGGTTAAGACAGTGCGCT	0.684	3.16	0.434	1.56	0.045	1.98	0.205	1.48	2.9	2.34
TCATACAGGTAAAGGTGAAAGTCGAACGATATGA	1.17	1.57	0.0169	1.44	0.312	3.08	2.39	3.81	4.26	4.38
TCAGACAGGGGAAGGTAACTCAGGTACGCAGTCG	0.82	1.65	0.166	1.3	0.859	0.994	0.622	2.06	3.77	2.68
TCTAGCAGGCCAGAGGGTCACGCAAGAGGTACGG	1.68	1.54	-0.618	1.93	-1.47	3.24	2.4	2.99	1.96	2.57
CCTTACGGGTCACTGACAGGTGATAGCATTTGGA	6.8	5.19	0.411	4.32	-0.315	5.68	4.86	4.97	1.83	4
CGTCAAAGTTCAACTAAGGTAACGTACAGCACGC	7.43	6.41	4.76	4.34	2.05	5.25	5.21	5.62	2.85	4.59
AATACAGGGTCATCGTAGGCCAGAATACGCACAG	7.14	6.31	2.07	4.74	1.07	5.64	6.6	5.68	2.64	4.45
ACTAGCAGGCCAAGGGTCACTCGAGATTAGTCCG	2.44	2.89	0.209	2.6	-0.293	4.51	7.9	7.44	6.36	8.11
TCTATGAGTTGATTAGGGCAACCGAAACAGCGGA	0.319	0.351	-0.0686	0.151	-0.328	1.07	0.39	1.31	2.32	1.65
CCAGACAGGTGCAAGGTAACTCAGTCTGGTACGC	-0.53	-0.47	-0.166	-0.568	-0.694	-0.13	0.366	0.416	-0.287	0.128
CCTTACGGGTCACTCCAGGTTAAAGCATCGGAGT	5.18	7.96	2.58	5.93	0.173	4.59	3.59	4.06	1.02	2.86

Sequence	PBM binding z-score [1]	PBM binding z-score [2]	PBM binding z-score [3]	PBM binding z-score [4]	PBM binding z-score [5]	PBM binding z-score [6]	PBM binding z-score [7]	PBM binding z-score [8]	PBM binding z-score [9]	PBM binding z-score [10]
CCTTACGGGTCACTCCAGGTTATAGCTTCGGAGT	5.46	7.43	1.7	4.64	0.284	4.05	3.22	3.66	1	2.17
AGAAGGAGGGCAATGAGTTGATAGCACGGGTGGC	0.307	0.255	0.19	0.452	0.521	1.2	1.33	0.786	-0.173	0.451
ACTTACGGGTCAACGAGGATATAGCACGCGTATA	6.53	4.05	0.457	3.61	0.828	5.43	5	5.19	2.12	3.85
CCAGACAGATGAAAGGTAACTCAGTCTGGTACGC	-0.273	0.0444	-0.381	0.156	-0.167	0.579	0.879	1.21	0.636	0.829
ACTCGGAGGACAAAGTTCAGAGCTACGCCAGTGA	1.48	1.83	1.79	0.868	-0.232	2.82	4.04	5.27	3.37	5.49
GCTATTAGTTGAAAGGGCAACCTAATGATTCTCG	0.451	0.673	0.238	1.08	-0.393	2.38	2.46	4.31	2.24	4.3
TCTCAGAGGACACGAAGGTCAGAGCTTTCCAGAG	1.39	1.27	0.407	0.974	-0.749	2.07	0.696	2.01	3.02	2.45
CTAACTAGGTCAAGAGGTCAAAGTCCGCTTCCCG	6.96	6.46	6.71	5.78	2.03	6.55	10.3	8.4	7.88	8.64
CAAACTAGGTCAAGGTGAAAGTCGGTTTGTGCCA	3.92	2.88	0.394	1.93	0.139	5.18	8.7	7.35	6.13	7.28
AGAATGAGGTTATACGTAGATCAGGTAAGAAAGT	2.3	2.13	0.183	1.72	-0.0403	3.17	2.14	2.25	0.708	1.53
TGAATGAGGTAATAAGATCAGGGAACGTTGCAAA	-0.101	-0.238	-0.404	-0.279	-0.0513	0.529	0.563	0.725	0.309	0.427
TCTTGTAGATCAAAGGTTAAAAAAGCCGAAGCCT	1.88	2.35	0.549	2.44	0.41	4.79	8.35	8.18	7.69	9.24
ATCTCTAGGTAACGAAGTTCAGTGAATGCCGAAC	0.145	0.276	0.427	0.411	0.414	0.915	0.812	1.02	0.0863	0.766
CCTATTAGTTGACCATAATGGCAACCGAAGCTCG	0.282	0.486	0.78	0.483	1.03	0.289	0.468	-0.0519	-0.187	0.0677
GTACCAAGGTGAATAGGTCGTTGACGAGTAGGCG	1.08	0.711	-0.12	0.495	-0.439	2.45	1.58	1.84	0.445	1.35
ACTATTACTTGACTTAGGGCAACCGATACGACGC	0.391	0.445	1.02	0.691	1.56	0.231	1.19	0.283	0.727	0.716
TAGCCTAGGTCACGCGGGCCAGTATAGTGTCGGC	5.13	3.81	0.104	2.03	-0.215	4.31	4.11	4.02	0.903	3.02
TCGAGTAGGCTAGTCGGGGCATTCAGCCAACATA	-0.433	-0.611	-0.763	-0.579	-1.53	-0.209	-0.351	0.0773	0.911	0.101
GTACCAAGGTGAGTAGGTCGTTGATGAGTAGGCG	0.04	0.0147	-0.31	-0.286	-0.924	1.17	0.822	0.888	-0.11	0.35
TGAATGAGGCTAAAGATCAGGGAACGTGGCGTCG	-0.481	-0.541	-0.699	-0.926	-0.646	1.97	2.96	4.9	3.03	4.67
CAAACTACGTCAAGAGGTCAAAGTCCGCTTCCCG	5.07	5.77	5.87	4.77	2.06	5.09	3.07	4.83	2.39	4.26
AGTCAAAGTTCAGGACAAGGTAACGTAAAGCACG	4.6	3.97	1.69	2.19	0.548	3.47	4.97	4.95	2.16	4.11
GCCGACAGGTGAAACGCAGGTAACTCAGGGTGGC	-0.479	0.0317	-0.662	-0.204	-1.11	0.797	0.421	-0.333	-0.664	-0.468
TCATATTGGTAATACAGGTGAAAGTCGGCATCTA	1.28	1.16	0.763	1.2	0.359	1.79	1.09	2.7	3.88	3.11
